This is an account of results in PubChem BioAssay (Tox21).

The source made the active and inactive calls. Calls come from the whole dose curve; as a rule, active = well fitted curve in the direction sought with a large enough effect in the repeat runs; inconclusive = weak or mixed curves; inactive = flat fitted curve, though single readings scatter.

This assay is described as follows: qHTS assay to test for compound auto fluorescence at 535 nm (green) in HepG2 cells (AID 720675). Particulars: green autofluorescence 485/535 nm, 1 h; series mostly up to 91.3 µM. The source says:
National Center for Advancing Translational Sciences [NCATS]
NIH Chemical Genomics Center [NCGC]
U.S. Environmental Protection Agency [EPA]
National Institutes of Environmental Health Sciences [NIEHS]
National Toxicology Program [NTP]
U.S. Food and Drug Administration [FDA]
Compound auto fluorescence often interferes with screening of the compound library against various biological targets and signaling pathways. Some of these compounds may have fluorophoric properties. Such properties may interfere with the assay outputs resulting in false positives and/or negatives. To decrease such complications and ensure the compound activities are relevant in terms of biological response, the Tox21 10K compound library was screened for auto fluorescence.
From the fluorophores used as reporter signals in our screening assays, the auto fluorescence equivalencies of compounds against three fluorophores have been evaluated: Triamterene, Fluorescein and Rose Bengal sodium for blue, green and red fluorescence, respectively. The fluorescence intensities were measured using Excitation/Emission wavelengths at 405/460nm, 485/535nm and 540/590nm for blue, green and red labels, respectively. This assay includes the green fluorescence data.
Tox21 Assay Protocol Summary:
2,000 HepG2 cells in 5 uL of culture medium (MEM containing 10% FBS) per well were dispensed into black wall/clear bottom 1536-well plates using a Multidrop Combi Dispenser (ThermoFisher Scientific, Waltham, MA). The assay plates were incubated overnight at 37 C to allow cell attachment to the well bottom, followed by the transfer of 23 nL compound or DMSO vehicle by a pintool work station (Kalypsys , San Diego, CA). After the assay plates were incubated for 1 hr at 37 C and 5% CO2, fluorescence intensities in the assay plates were measured by an Envision (PerkinElmer, Shelton, CT) plate reader using three labels for measuring blue, green and red fluorescence at […] 460, 535 and 590 nm respectively.
For orientation: qHTS replaces the single test concentration by a dilution series.
As for `Cc1cccc(C)c1O`, the compound was called inactive.

As for `Cc1cccc(Nc2cc(Cl)nc(SCC(=O)O)n2)c1C`, the result was inactive.

For `CC1(C)O[C@@H]2[C@@H](CO[C@@]3(COS(N)(=O)=O)OC(C)(C)O[C@@H]23)O1`, the compound was called inactive.

Take `CCn1cc(C(=O)O)c(=O)c2ccc(C)nc21`: the call was inactive.

For the compound `c1ccc2[nH]c(-c3cscn3)nc2c1`, the outcome was inactive.

Consider `NC(=O)c1ccc([N+](=O)[O-])cc1Cl`, for which the result was inactive.

In the case of `CC(=O)OC/C=C(C)/C=C/C=C(C)/C=C/C1=C(C)CCCC1(C)C`, the compound was classed as inactive.

As to `O=C(OCc1ccccc1)c1ccccc1`, the compound was called inactive.

In the case of `Cc1c(N(C)CS(=O)(=O)O)c(=O)n(-c2ccccc2)n1C`, the compound was classed as inactive.

`CCOCCO`: the call was inactive.

As to `C1CNCCN1`, the outcome was inactive.

Take `N[C@@H](Cc1c[nH]c2ccc(O)cc12)C(=O)O`: the compound was classed as inactive.

Turning to `COC1=CC(=O)C[C@@H](C)[C@]12Oc1c(Cl)c(OC)cc(OC)c1C2=O`, the compound was called inactive.

As for `NC(=O)N1c2ccccc2C=Cc2ccccc21`, the call was inactive.

For the compound `C#C[C@]1(O)CC[C@H]2[C@@H]3CCc4cc(O)ccc4[C@H]3CC[C@@]21C`, the compound was called inactive.

Regarding `CCCCCCCCCCCCCCCCCC(=O)OCC(O)CO` (stereo not given), the outcome was inactive.

On to `Cn1cnc2c1c(=O)[nH]c(=O)n2C`, for which the result was inactive.

Take `CCc1cc(C(N)=S)ccn1`: the result was inactive.

With `CC(O)COc1ccccc1` (stereo not given), the compound was classed as inactive.

On to `O=[N+]([O-])c1ccc(O)cc1`, for which the compound was called inactive.

With `O=C1OC(c2ccc(O)cc2)(c2ccc(O)cc2)c2ccccc21`, the compound was called inactive.

Turning to `OCCCc1ccccc1`, the result was inactive.

`O=C(O)Cc1cccc2ccccc12`: the compound was classed as inactive.

In the case of `C=CCOC(=O)CC(C)C`, the outcome was inactive.

For `CO[C@H]1C=CO[C@@]2(C)Oc3c(C)c(O)c4c(O)c(c(/C=N/N5CCN(C)CC5)c(O)c4c3C2=O)NC(=O)/C(C)=C\C=C[C@H](C)[C@H](O)[C@@H](C)[C@@H](O)[C@@H](C)[C@H](OC(C)=O)[C@@H]1C`, the result was inactive.

Take `NC(=O)OCC(COC(N)=O)c1ccccc1`: the result was inactive.

As for `CC1=C(/C=C/C(C)=C/C=C/C(C)=C/C(=O)O)C(C)(C)CCC1`, the result was inactive.

As to `Nc1ccc(N=Nc2ccccc2)c(N)n1`, the result was inactive.

As for `CCN(CC)CCOC(=O)c1ccc(N)cc1`, the outcome was inactive.

On to `CCCCOC(=O)CCCCCCCCC(=O)OCCCC`, for which the compound was called inactive.

On to `O=c1cc[nH]c(=O)[nH]1`, for which the compound was classed as inactive.

Take `COC(=O)C1CCC(C(=O)OC)CC1` (stereo not given): the compound was called inactive.

Regarding `Cc1c(N(C)C)c(=O)n(-c2ccccc2)n1C`, the result was inactive.

`CN(C)Cc1cc(CN(C)C)c(O)c(CN(C)C)c1`: the compound was classed as inactive.

As to `CCCCNC(=O)NS(=O)(=O)c1ccc(N)cc1`, the compound was classed as inactive.

As for `COc1cc2c(c(OC)c1OC)-c1ccc(OC)c(=O)cc1[C@@H](NC(C)=O)CC2`, the compound was classed as inactive.

Consider `NC(=O)N/N=C/c1ccc([N+](=O)[O-])o1`, for which the compound was classed as inactive.

In the case of `COCCOCCOC`, the compound was called inactive.

Consider `C#C[C@]1(O)CC[C@H]2[C@@H]3CCC4=CC(=O)CC[C@@H]4[C@H]3CC[C@@]21CC`, for which the outcome was inactive.

As to `COCC(C)N` (stereo not given), the call was inactive.
